The full ranking holds about 25,000 sequences; the median of “ln(normalized median fluorescence intensity)” is about 7.1, and the highest 2% start at about 10. Only a selection was taken, and the highest values are over-represented in it overall.
Tested on: PfSIP2 AP2 domain 1 (GST-tagged)
Assay: gcPBM binding intensity (ln(normalized median fluorescence intensity)); higher = stronger DNA binding
Outline: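 GST-tagged P. falciparum DNA-binding domains produced in E. coli were incubated for 1 h on an Agilent 4 × 180k array of primer-extended double-stranded 36-bp intergenic genomic probes with negative controls. Binding intensity is the highest Masliner-normalised natural-log median intensity across replicate spots of either probe orientation, with bound protein detected by Alexa488 anti-GST antibody at 488 nm.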

| Sequence | gcPBM binding intensity (ln) |
| --- | --- |
| ATACAGTTGCATATGGTGCACGAATAATACACCTAT | 11.3 |
| TATAGATAAGAATATGCACACATTTTATTTTTTTTT [CACACA_site1982] | 7.16 |
| ACACATTATAACAAGGTGCAATTTTTATACACATGT [GTGCAC_site9866] | 10.4 |
| GTATATATATATATATATATATATTTTTATTTATTT [CACACA_negctrl_site589] | 7.42 |
| CATTTTGTTTTAAAGTGTACATTATGTAATATAAAA [XGTACX_site647] | 7.15 |
| TTTTTTAAAATATATATAATGAATTTTTTTTTTTTT [CACACA_negctrl_site1577] | 7.05 |
| AATAAATATCAATACACACACACAAAAGTGAATAAA [CACACA_site3763] | 6.99 |
| CTTAAATTAATTTGGGTGCATATATTTGTACACATT [GTGCAC_site9948] | 10.9 |
| TAAAATATTTCAAAGGTGCAATGATAATTTAAGACG [GTGCAC_site9609] | 10.4 |
| TATATGGAGAGATATGCACACTGTATGAATGCCCCC [CACACA_site8853] | 9.32 |
| TACACAAATATATATATATATATATATATATATATA [XGTACX_negctrl_site305] | 9.89 |
| TACTATAAGATATATACACACAAGAAATACAAAACG [CACACA_site6764] | 7.53 |
| AAAGAAATATATACAAAAATATGAACAATTTATTAT [XGTACX_negctrl_site78] | 6.81 |
| TATTATATTTTTATTTGTACGTAAAATTAAGTTATG [XGTACX_site2405] | 7.14 |
| CTGTCTGCAGATATGGTGCATTTGTAAGATCTTACA [GTGCAC_site9870] | 10.4 |
| TATATATATATATTCACACATAAATATATGCACCCA [CACACA_site4263] | 11.6 |
| TTAAAAAAGTAATTAACACACAATAATGTAATGCAT [CACACA_site4176] | 6.72 |
| GTATATGAATAATATTTTATGGTAATTTTTTTTTTT [XGTACX_negctrl_site512] | 6.91 |
| TTTTTTTTTTTTGAGGTGCATATATCAGATCAATAT | 10.6 |
| TAAAATTAAATGAAATCATTATTCATTTTTATTTTA [CACACA_negctrl_site1281] | 6.67 |
| CCCCATATAATGAACACACACACTCCTCATAATTAA [CACACA_site628] | 7.15 |
| ACGTTAGGCTTATTTGCACACTTGTATTAAAATTTT [CACACA_site4854] | 7.27 |
| AAGAAGAAACGGAAAAGTACAAAGAAGAAATAAGTA [XGTACX_site3680] | 6.85 |

| Sequence | gcPBM binding intensity (ln) |
| --- | --- |
| AAAATTATACACACACGTACATATAAATAGAAATAT [XGTACX_site1753] | 7.12 |
| TTTATATTTAAATATATATGAGAAAACACAAAATAT [TGCATGCA_negctrl_site211] | 7.34 |
| TGATATTATATTGTGATGCACTTTAAAAATATAAAG [GTGCAC_site9509] | 10.3 |
| TATACTTTATATATTTTGTATATATATTTTTTTTAT [TGCATGCA_negctrl_site530] | 7 |
| TAGGCCTTAAATCGTGTGCACTTTTTTTTTTTTTTT | 10.7 |
| GCATATGATGAGCATATAATCATAAGAAAAAAAAAA [CACACA_negctrl_site701] | 6.72 |
| ATATGGTGATATAGGTGTACATTTTGATGCTTATTT [XGTACX_site4283] | 6.95 |
| TAATATTTATGTTAATGTACAAAAAAACAAAACAAA [XGTACX_site301] | 7.09 |
| GAAAAATTTAATTATTGTACGTTTCATCTATATTTA [XGTACX_site414] | 6.91 |
| TATATATTTCGGTGTGCACACTTTTTATTTTTATCC [CACACA_site1726] | 8.4 |
| TAAAAGAAATAAGGTGCACACATATACATATATATA [CACACA_site8037] | 11.8 |
| GAAAGGACAAGAATAGTGCACATGCAATGTTATTTT [GTGCAC_site9985] | 9.8 |
| TTTGGAATATTAATTGTGCACTTAAAAAGTTAATTA | 10 |
| CTTTCGGTTGGAGAGGTGCGCTTCTCCTTTATAATA | 11 |
| AACCATTTTAAATATGCACACAGATGCACTAACACA [CACACA_site8565] | 11 |
| AAATGTTGAAAAATATGTACATATTATATATATTAT [XGTACX_site1165] | 7.1 |
| GGAACTTTTGGAGGTGCATGCGGAGCAATCTTTTCA [TGCATGCA_site454] | 10.6 |
| GTAATTTTATATGGTTGTACATATATATATATATAT [XGTACX_site6659] | 9.68 |
| TTATTTATGAGGGTGACACACAAAAGAGTGTTAAGA [CACACA_site277] | 6.75 |
| AAAATTAAAAATAACACACACATATTTATATTTATA [CACACA_site7329] | 6.87 |
| TTATAAAAGACAAAAGTGCATATATACATATGTATA | 8.27 |
| TTTTGTAGTTTATAAATAAAAGAGAATATGGTGCTT [CACACA_negctrl_site413] | 7.7 |
| ACATTAACATTGTTGGTGCAAAATTAATATGTTTTT [GTGCAC_site9673] | 9.77 |

| Sequence | gcPBM binding intensity (ln) |
| --- | --- |
| TCTTTGTATATATGTTCATTTGTAATATATATTCAT [TGCATGCA_negctrl_site467] | 7.18 |
| ATAAGATAGGCATATACACACATTTATTTACAGATA [CACACA_site5754] | 6.87 |
| AACAATAAAAATAATTGTACAAGTCTAAAAAAAATT [XGTACX_site20] | 6.86 |
| ATACACACAGCCTAAACATGCATATAGAAAAAAGAA [TGCATGCA_site1028] | 7.4 |
| TATATTACAAAAAGTACACACATAAATAAATACATA [CACACA_site975] | 7.17 |
| TATAATATAATATATGCACACAAATATGTATATATG [CACACA_site8664] | 7.15 |
| TTATTTTATTTTTTTGTGCACATATATATTTATAAA [GTGCAC_site9615] | 9.43 |
| CACATATATATGTGTGCATGTTGTATTATATATTTA [TGCATGCA_site632] | 8.48 |
| AATATAATATAATGCACACATAAAAAAAAAAAAATC [CACACA_site1303] | 7.43 |
| TGTTTATTTTTTTTATGTACTTATTTTTTATTGCAT [XGTACX_site719] | 7.61 |
| AAAAAAAAAAATATATTATTTTACTTGTTTATTTTA [CACACA_negctrl_site1447] | 6.68 |
| ACAATATTTTTTTATAAACACACATATATATAAATA [CACACA_site9175] | 7.18 |
| AAACATAAATTTTATTGTACATTATATAGAATTTTC [XGTACX_site576] | 6.81 |
| ATATATATGTATATGTGTACTTATATTTGTCATTTT [XGTACX_site1317] | 7.11 |
| ATAAATTCTATGTATACACACATATATAATATATAT [CACACA_site2689] | 7.26 |
| TATACCTTAATATACACACATACATATATATATATA [CACACA_site1339] | 9.12 |
| TGGCTTATTCAGAAATGTACACATATAAATATATAT [XGTACX_site3765] | 7.11 |
| TATTAGTCGAATGATGTACACACATACAAAACATTT [CACACA_site9331] | 6.96 |
| ATTATATACATATATGCACACAAAAAAATATATATT [CACACA_site8508] | 7.28 |
| AATCATTTATTGATGGTGCAATATACCATCTAATGA [GTGCAC_site9440] | 9.44 |
| ATATTTTTATTTAAATCACATCATTTTGTTTATTTG [CACACA_negctrl_site1056] | 6.95 |
| TTTTAAATTTTTTAAAGTACACGTCGAAAAGGTATA [XGTACX_site76] | 7.93 |
| ATATATATTATGTGTGTGCACTTTTGTTATTATTAT | 10.4 |

| Sequence | gcPBM binding intensity (ln) |
| --- | --- |
| AAAAAGGAAATAATAACACACATTAATAATTATAAA [CACACA_site3401] | 6.67 |
| TAAATTATAACGTGCACACATATTTAAAATGAAATG [CACACA_site2820] | 10.3 |
| TTTTTTTCAATATTTGCACACGATTAAAATATTTAA [CACACA_site5266] | 7.28 |
| TCGTGAATGATTTAAGTACACACCGGTATTTATTCA [CACACA_site1564] | 6.74 |
| GATGAAAATAGAAATACACACTAAAAAATAAAATTA [CACACA_site4764] | 6.75 |
| TGAACTCACGAGCACACACACACATATATATATATA [CACACA_site8248] | 9.18 |
| TGAATATGTAAATGCACACCAAAAAAAAAAAAAAAA [CACACA_site3566] | 7.29 |
| TATATATATATAAGTGCACACTGAACCAAGAAAATT [CACACA_site5637] | 9.97 |
| AAAAAAAAATACATATGTACTTATGTATAATGTTGT [XGTACX_site8104] | 7.14 |
| TGTAGTCTGGAGAAACGTACATAGTATCTGGTAGCT [XGTACX_site2538] | 6.84 |
| ACATTGCACCCGTGCACACATAGAAAAATAATTCTT [CACACA_site409] | 12.2 |
| TGTTATTTTAAAAAAAAAATTATTAACTTAAAAAAA [CACACA_negctrl_site1641] | 6.68 |
| TTGGGTGCATATATTTGTACACATTATTTCTATTTT [XGTACX_site3688] | 12 |
| TCCTAATATATGTATGCACACACAATATATACATAT [CACACA_site9111] | 7.36 |
| TATGTATGTTAGTGTGCACACATAAATATTATATAT [CACACA_site9121] | 9.26 |
| TTTTTTTTTTTTTGGTGTACCATAGGTAAAATGATT [XGTACX_site8020] | 7.2 |
| ATATTATAAAATAAAAGTACACAATTATATATATAT [XGTACX_site8812] | 8.6 |
| AAAAAAAGAATGTGAACACACACATTGAATATAATT [CACACA_site8341] | 6.79 |
| CTATTAAAAAAATTATGTACACAACGTCTCTATATA [XGTACX_site4813] | 7.01 |
| TTTATATTAATTGATGTGCACTGAAATATTTGTCCA [GTGCAC_site9655] | 10.2 |

From the supplement of paper PMC11417369
